Compounds with a hit are over-represented: about 19% of the library has one in this group of screens.
HT1080-NT tox = qHTS for induction of synthetic lethality in tumor cells producing 2HG: qHTS for the HT-1080-NT fibrosarcoma cell line | HT-1080-NT fibrosarcoma viability, CellTiter-Glo ATP luminescence, 48 h | 360,000 compounds, 1.6% hits | Potency, µM (series often up to 46.1 µM), for inactives: top-dose activity, negative = less viability, actives largely listed as cytotoxic;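 note: NT is the 2HG producing partner of a matched IDH1 knockdown line; 0% = DMSO-treated cells and -100% = media-only wells without cells; nearly all actives have a fitted effect of over 55% in size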
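Compounds were tested in concentration-response format on HT-1080-NT cells for 48 hours at 37 degrees C. Cell viability came from CellTiter-Glo luminescence; curves were classified by r2, response magnitude and activity.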
KB-3-1 cytotox = qHTS assay for MDR1-selective chemotherapeutics: Primary screen using the parental adenocarcinoma cell KB-3-1 | KB-3-1 viability, CellTiter-Glo ATP luminescence, 72 h | 400,000 compounds, 1.4% hits | AID 1347075, 2019 | Potency, µM (titrated, usually from 46.1 µM), most hits filed as cytotoxic; note: nearly all actives have a fitted effect of over 60% in size
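KB-3-1 cells, DMEM (no phenol red) + 10% FBS; compound by pin transfer, 72 h, 37 °C. Readout: CellTiter-Glo luminescence after 10 min. Data normalized, curve-fitted.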
DT40 TDP1 no CPT = qHTS for Inhibitors of human tyrosyl-DNA phosphodiesterase 1 (TDP1): qHTS in cells in absence of CPT; Potency, µM (top dose mostly 46.2 µM), for the others: at the top dose activity change, negative = growth inhibition, usual class: inhibitors; 420,000 compounds, 15% hits; DT40 Tdp1-/- hTDP1 cells, no CPT, ATP luminescence, 48 h; note: nearly all actives have a fitted effect of over 55% in size
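Camptothecin absent (DMSO only). Human TDP1-complemented DT40 knockout cells, 400 cells/well, 37 °C for minimum 48 hr; ATP measured via CellTiter-Glo, 30 min dark incubation, luminescence.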
KB-V1 cytotox = qHTS assay for MDR1-selective chemotherapeutics: Primary screen using the drug-selected MDR subline cells KB-V1; Potency, µM (series often up to 46.1 µM), most hits filed as cytotoxic; 400,000 compounds, 3.4% hits; KB-V1 MDR cells viability, CellTiter-Glo, 72 h; note: nearly all actives have a fitted effect of over 60% in size
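Cells of the MDR subline KB-V1 are plated, dosed with compound at multiple concentrations, and incubated 72 h at 37 degrees C; CellTiter-Glo is then added and luminescence read after 10 min.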
TDP1 cell CPT = qHTS for Inhibitors of human tyrosyl-DNA phosphodiesterase 1 (TDP1): qHTS in cells in presence of CPT | chicken DT40 Tdp1-/-;hTDP1 cells + 20 nM CPT, ATP luminescence, 48 h | Potency, µM (series often up to 46.2 µM), inactives show at the top dose activity change, negative = growth inhibition, usual class: inhibitors | 420,000 compounds, 12% hits | AID 686979, 2013; note: nearly all actives have a fitted effect of over 55% in size
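Cell growth measured by CellTiter-Glo luminescence after a minimum 48 h, 37 C compound exposure with 20 nM CPT in Tdp1-knockout DT40 cells stably expressing hTDP1, seeded 400/well; qHTS titration format.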
HT1080 IDH1KD tx = qHTS for induction of synthetic lethality in tumor cells producing 2HG: qHTS for the HT-1080-IDH1KD cell line; Potency, µM (titrated, usually from 46.1 µM), inactives show at the highest dose activity, negative = toxicity, actives largely listed as cytotoxic; HT-1080 IDH1 knockdown viability, ATP luminescence, 48 h; 360,000 compounds, 2% hits; AID 686971, 2013;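 note: 0% = DMSO wells and -100% = cell-free medium wells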
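HT-1080-IDH1KD cells (IDH1 knocked down), 750/well in RPMI with 5% FBS, treated with compound 48 h at 37 degrees C. Viability by CellTiter-Glo luminescence, normalised to DMSO and no-cell wells; concentration-response curves classed.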
* = called active by the depositor; i = inactive; ? = inconclusive; / = no result shown. Calls come from the whole dose curve; as a rule, active = well fitted curve in the direction sought with a large enough effect; inconclusive = small, poorly fitted or top-dose-only effect, or another doubt; inactive = no such curve, though single readings can be large; an effect the other way counts as inactive or inconclusive. Unless noted, % is set by controls: 0 for no effect and ±100 for the full control effect; potency is the fitted concentration of half-maximal effect.

SMILES | HT1080-NT tox | KB-3-1 cytotox | DT40 TDP1 no CPT | KB-V1 cytotox | TDP1 cell CPT | HT1080 IDH1KD tx
CCCCn1c(SCC(=O)c2ccccc2)nc2ccsc2c1=O | -5% | i | 18µM* | ? | ? | 0%
CC(Oc1ccccc1)C(=O)OCc1cc(=O)n2nc(C(C)C)sc2n1 (configuration not stated) | / | i | 0% | ? | -22% | /
CNC(=O)CSc1nc2ccccc2c(=O)n1CCc1ccccc1 | 2% | i | -8% | i | -18% | 3%
CCOC(=O)c1c(CN2CCN(CCO)CC2)n(C)c2cc(Br)c(OC)cc12 | ? | i | ? | ? | ? | ?
CC(=O)Oc1ccc(-c2cccc(C(=O)NCCCO)c2)cc1 | -4% | i | -19% | i | -2% | -7%
O=C(CCCCn1c(=O)[nH]c2ccsc2c1=O)N1CCN(c2cccc(C(F)(F)F)c2)CC1 | / | i | 9.2µM* | i | 12µM* | /
O=C(c1cnn2c(C(F)(F)F)cc(-c3ccc4c(c3)OCO4)nc12)N1CCCCC1 | 6% | i | -23% | i | ? | 4%
COC(=O)[C@]12CCCCC=C1N(CCC1=CCCCC1)C(=O)[C@H](CC(=O)NCc1ccc(OC)c(OC)c1)C2 | 1% | ? | ? | i | ? | -20%
COc1ccc(CNC(=O)Cn2ccc3cc(S(=O)(=O)N4CCCCCC4)ccc32)c(OC)c1 | / | i | ? | i | ? | /
Cc1cc(C)cc(NC(=O)CNC(c2ccccc2)c2ccccc2)c1 | -21% | i | 10µM* | i | ? | -3%
COc1ccc(S(=O)(=O)N2CCC(C(=O)NC3CCCCC3)CC2)cc1C | 10% | i | -20% | i | 1% | 7%
Cc1nn2c(=O)cc(COc3ccc(/C=C(\C#N)C(=O)Nc4ccccc4C)cc3)nc2s1 | / | i | ? | i | 14% | /
CC(C(=O)NCC1CCCCC1)N1CCN(S(=O)(=O)c2cccs2)CC1 (configuration not stated) | 0% | i | ? | i | ? | 0%
FC(F)(F)c1cnc2c(c1)[nH]c(=S)n2-c1ccc(Cl)cc1 | -22% | ? | ? | i | 21µM* | -15%
Cc1ccc(C)c(S(=O)(=O)c2cn(C)c3cc(F)c(F)cc3c2=O)c1 | / | i | -16% | i | -18% | /
COc1ccc(/C=C/C(=O)Nc2ccc(Cl)c(Cl)c2)cc1OC | / | i | 21µM* | ? | ? | /
CN(C)C/C(Cl)=C(\Cl)c1ccccc1 | 0% | ? | 5.2µM* | i | 5.2µM* | 9%
Cc1cc(C(=O)NCc2ccccc2Cl)c2c(C)nn(-c3cccc(F)c3)c2n1 | / | i | 21µM* | i | ? | /
CCC(=O)N1CCN(c2ccc(NC(=O)c3ccc4c(c3)OCCO4)cc2)CC1 | -28% | i | 10% | i | -16% | ?
CCN(CC)CCSc1nc2c([nH]1)c(=S)n(C)c(=O)n2C | 7% | i | 5.2µM* | i | 4.1µM* | 5%
COc1ccc(N2CCN(C(=O)c3ccccc3Br)CC2)c([N+](=O)[O-])c1 | -6% | i | 15µM* | i | ? | -1%
N#CC1=C(N)C(C#N)(C#N)C(c2cccnc2)C2CN(C(=O)OCc3ccccc3)CC=C12 (configuration not stated) | ? | i | ? | ? | 16µM* | ?
CCCn1nnc(NC(=O)c2cc(Br)cc(Br)c2OC)n1 | 8% | i | -23% | 16µM* | -25% | 8%
CCOc1ccc(OCCC(=O)OCC(=O)N2CCN(S(=O)(=O)c3ccc(C)cc3)CC2)cc1 | ? | i | 15µM* | i | 15µM* | -15%
CCn1c(=S)sc2c(=O)n(CC(=O)Nc3ccccc3OC)c(C)nc21 | 18% | i | ? | i | ? | 15%
SMILES | HT1080-NT tox | KB-3-1 cytotox | DT40 TDP1 no CPT | KB-V1 cytotox | TDP1 cell CPT | HT1080 IDH1KD tx
COc1ccc(/C=N/NC(=O)c2cccc([N+](=O)[O-])c2)cc1OC(=O)c1ccc(C)cc1 | -25% | ? | ? | ? | ? | -12%
CCOc1cc(C)c(C(C)C)cc1S(=O)(=O)n1cnc(C)c1 | ? | ? | ? | ? | ? | 12µM*
CC(=O)N1CCc2c(sc3c2c(=O)n(CCc2ccccc2)c(=O)n3Cc2cccc(C)c2)C1 | / | i | 16µM* | i | 15µM* | /
CCCn1c(=O)c(C)cn2nc(N)nc12 | / | / | -1% | / | 6% | /
CC1(C(=O)NCc2cccc3ccccc23)CCN1C(=O)Cc1ccc(-c2ccccc2)cc1 (configuration not stated) | 18µM* | i | ? | i | ? | ?
C/C(=N\NC(=S)Nc1ccccc1C)c1ccc(O)cc1 | -10% | i | ? | i | ? | -3%
CC(C)CN(CC(C)C)c1ccc(/C=C/c2ccnc3ccccc23)cc1 | / | i | 18µM* | i | 13µM* | /
COc1ccc(Nc2ccc(C(F)(F)F)cc2[N+](=O)[O-])cn1 | 6% | i | 14% | i | -3% | 12%
CC12CCC3c4ccc(O)cc4CCC3C1CC(=NO)C2O (configuration not stated) | 0% | i | ? | i | -25% | -6%
COc1ccc(CCNC(=O)C2c3ccccc3C(=O)N2Cc2ccccc2)cc1OC (configuration not stated) | / | / | ? | / | -4% | /
Cc1cc(C)c(CN2CCN(C(=O)Cn3cnc4c(NCc5ccccc5)ncnc43)CC2)c(C)c1 | ? | ? | 1.8µM* | ? | 5.8µM* | ?
Cc1cc(N2CCN(C(=O)c3[nH]c(C(F)(F)F)nc3-c3ccccc3)CC2)c2ccccc2n1 | ? | ? | 15µM* | ? | 16µM* | ?
